Bioassay records as filed in PubChem BioAssay.
M1 ag parental = nonselective activator or artifact in parental CHO-K1 cells. Fluo-8 calcium fluorescence; scaled to maximal ATP response, vehicle zero. activation, % at 3 µM. hit rate 0.48% among 360,000. AID 602248; in the data active means activation above about 15%;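 further: untransfected CHO-K1 host cells lacking M1 receptor as counterscreen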
M1 antag = blocks human M1 muscarinic receptor; inhibition, % at 3 µM; hit rate 1.3% among 360,000; CHO-K1 hM1, Fluo-8 calcium fluorescence, ACh EC80 antagonist;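 active means percent inhibition above its own plate's cutoff, namely the mean of that plate's compound wells plus 3 SD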;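 further: peak over basal fluorescence ratio during 140 s after agonist addition; 0% = ACh EC80 plus DMSO and 100% = DMSO alone without agonist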
Target sequence (P11229 whole entry, looked up): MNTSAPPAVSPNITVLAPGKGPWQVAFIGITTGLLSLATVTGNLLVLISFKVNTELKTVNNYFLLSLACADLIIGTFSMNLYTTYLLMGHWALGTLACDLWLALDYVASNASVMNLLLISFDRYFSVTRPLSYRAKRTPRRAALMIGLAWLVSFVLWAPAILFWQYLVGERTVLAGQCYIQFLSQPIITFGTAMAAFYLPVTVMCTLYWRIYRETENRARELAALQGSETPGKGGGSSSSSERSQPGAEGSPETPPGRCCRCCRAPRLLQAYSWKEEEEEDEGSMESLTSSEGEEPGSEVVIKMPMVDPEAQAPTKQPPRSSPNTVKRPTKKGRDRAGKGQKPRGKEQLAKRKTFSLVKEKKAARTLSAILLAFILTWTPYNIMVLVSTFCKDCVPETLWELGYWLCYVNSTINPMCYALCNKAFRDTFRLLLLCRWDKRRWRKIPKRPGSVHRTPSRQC
M1 ag = activates human CHRM1 receptor. AID 588814. activation, % at 3 µM. P11229. hit rate 0.33% among 360,000. CHO-K1 hM1, Fluo-8 calcium fluorescence, agonist mode; 0% DMSO, 100% acetylcholine EC100;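 active means activation above the run's mean compound activation plus 3 SD, cut at about 16% in these data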;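 further: peak over basal fluorescence ratio within a 140 s kinetic read after compound addition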
M1 PAM = potentiates human M1 receptor response to acetylcholine; P11229; CHO-K1 hM1, Fluo-8 calcium fluorescence, ACh EC20; 0% = ACh EC20, 100% = maximal ACh; activation, % at 3 µM; hit rate 0.088% among 360,000; AID 588819; in the data active means activation above about 19%, passing the limit was not always enough
CHO-K1 Ca antag = nonselective inhibitor or artifact in parental CHO-K1 cells | AID 602250 | hit rate 0.6% among 360,000 | ATP-induced calcium, Fluo-8 fluorescence | inhibition, % at 3 µM;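 active means inhibition above a per-plate cutoff, the plate's mean sample inhibition plus 3 SD, cut at about 24% in these data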;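 further: 0% = DMSO plus EC80 ATP and 100% = DMSO alone without ATP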
M1 PAM parental = M1 PAM counterscreen hit in parental CHO-K1 cells. hit rate 0.02% among 360,000. ATP EC20, Fluo-8 calcium fluorescence; 0% at ATP EC20, 100% at ATP max. AID 602247. activation, % at 3 µM;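 active means activation above the run cutoff, the mean activation of all test compounds plus 3 SD, cut at about 40% in these data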;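 further: peak over basal fluorescence ratio in a 140 s read after ATP addition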
* marks the source's active call; other numbers are inactive results. Compounds with a hit are over-represented: about 2.3% of the library has one in this group of screens.

SMILES | M1 ag parental | M1 antag | M1 ag | M1 PAM | CHO-K1 Ca antag | M1 PAM parental
O=C(CSCC(=O)N1CCCCC1)Nc1nc(-c2ccc(Cl)s2)cs1 | 9 | 31* | 0 | -8 | 14 | -5
CC(C)(C)c1nc(SCC(=O)NNC(=O)c2ccccc2)c2ccccc2n1 | -1 | -7 | -3 | 6 | 0 | 14
COc1cc(C=C2CCCC(=Cc3ccc(OCC4CO4)c(OC)c3)C2=O)ccc1OCC1CO1 (stereo unspecified) | 8 | 33 | 4 | -9 | 10 | 3
CCc1ccc(CN(C)C(=O)c2cc(COc3cccc4cnccc34)on2)cc1 | 10 | 42 | -1 | -12 | 25* | -18
CCN=C1SC(C(=O)Nc2cc(Cl)cc(Cl)c2)CC(=O)N1CC (stereo unspecified) | 1 | -10 | -4 | 6 | -15 | 17
O=C(c1ccc([N+](=O)[O-])o1)N1CCN(c2nc3c(F)cc(F)cc3s2)CC1 | 2 | 5 | -4 | -6 | 24* | -10
CCN(CC)C(CNC(=O)c1cc(=O)[nH]c2ccccc12)c1ccccc1Cl (stereo unspecified) | 2 | 55* | -11 | -30 | -21 | 19
CCOc1ccccc1NC(=S)NCC1CCCO1 (stereo unspecified) | 4 | -2 | -6 | 3 | -5 | 18
Cc1ccc(N2CC(O)(c3cccs3)[N+]3=C2CCCC3)cc1 (stereo unspecified) | 0 | 40* | -8 | -22 | -13 | -9
O=C(c1ccccc1)c1ccc(OCCCN2CCCCC2)cc1 | 0 | 34* | -6 | -21 | -6 | 11
C(=C\c1ccccc1)/CN1CCN(C(c2ccnc3ccccc23)c2nnnn2-c2ccc3c(c2)OCCO3)CC1 (stereo unspecified) | 1 | -16 | -6 | -9 | -19 | 3
COc1ccc(CCNC(=O)c2cc3c(C)nccc3[nH]c2=O)cc1OC | 4 | 34 | 1 | -10 | 4 | -3
CCN=C1SC(C(=O)Nc2cccc(Cl)c2)CC(=O)N1CC (stereo unspecified) | 7 | 38* | 0 | -9 | 5 | 7
Cc1c(C(=O)OCCN2CCCCC2)oc2ccccc12 | 0 | 92* | -4 | -21 | -6 | 19
C[C@]1(CO)CCC[C@@]2(C)C1CC[C@@H](CO)[C@@H]2CCc1ccoc1 (stereo partly specified) | 14 | 4 | 8 | -3 | 30* | -4
COc1ccc(S(=O)(=O)N2CCN(C(=O)c3ccco3)CC2)cc1C(C)(C)C | 3 | -14 | 7 | 22 | 2 | -7
CCOC(=O)C1CCCN(CCC(=O)Nc2cc(C)cc(C)c2)C1 (stereo unspecified) | 0 | 5 | 21* | -6 | -13 | 15
CCN(CC)c1ccc(C=C2C(=O)OC3(CCCCC3)OC2=O)cc1 | 1 | -3 | -2 | 6 | -3 | 13
Fc1ccc(-c2cn(-c3ccccc3)c3[n+]2CCS3)cc1 | 0 | 11 | -7 | -12 | -7 | 13
COc1ccc(N2C(=O)c3ccc(C(=O)Nc4ccc(NC(C)=O)cc4)cc3C2=O)cc1 | 0 | -15 | -1 | 18 | -4 | 9
Oc1ccc(Cl)cc1/C=N/c1nccs1 | 0 | -10 | -4 | 6 | -10 | 23
O=C(CN1CCCCC1)Nc1ccccc1 | 0 | -6 | -5 | 5 | -7 | 9
CCN(CC)S(=O)(=O)c1cccc(-c2nnc(SCCOc3ccccc3)o2)c1 | 1 | -15 | 0 | -4 | 47* | 7
CC(C)Cc1nnc(NC(=O)C2CCCN(C(=O)c3ccc(Cl)cc3)C2)s1 (stereo unspecified) | 0 | -4 | -3 | 9 | -1 | 14
O=C(NCc1cc([N+](=O)[O-])ccc1O)c1cccnc1Sc1ccccc1Cl | 5 | -7 | 14 | 17 | -3 | 2
SMILES | M1 ag parental | M1 antag | M1 ag | M1 PAM | CHO-K1 Ca antag | M1 PAM parental
CCCCNC(=O)C1(C)CCC(=O)N1CCOC (stereo unspecified) | 0 | 0 | 2 | 7 | 33* | -8
CCc1nc2ccccc2c(C(=O)OCC(=O)Nc2cccc(S(=O)(=O)N3CCOCC3)c2)c1C | 3 | 28* | -4 | -9 | 15 | -6
CCOc1ccc(S(=O)(=O)NCCSCc2ccco2)cc1 | 2 | -7 | -6 | 4 | -5 | 3
CSc1ncc(CN2CCN(C3CCCC3)C(CCO)C2)cn1 (stereo unspecified) | 13 | 34* | -6 | -18 | -2 | 15
Cc1cccc(C=Nc2ccc3c4c(cccc24)CC3)c1O | 15* | 12 | 3 | -3 | 25* | -14
COC(=O)C1CCN(C(=O)COC(=O)CCc2nc3ccccc3c(=O)[nH]2)CC1 | 1 | -5 | -5 | 11 | -10 | 28
CN(C(=O)COC(=O)c1nn(C)c(=O)c2ccccc12)c1c(N)n(Cc2ccccc2)c(=O)[nH]c1=O | 1 | -14 | -3 | 7 | -3 | -3
CN(C)CCCOC(=O)c1ccc(Cl)cc1Cl | 0 | -4 | -6 | 8 | -6 | 8
Cc1ccc2c(c1)C1(C(=O)N2)N2CCCC2C(C(=O)c2ccc3ccccc3c2)C12C(=O)Nc1ccccc12 (stereo unspecified) | 0 | -7 | -3 | 2 | -9 | 5
CCC(C)c1ccccc1OCCCCN1CCCC1 (stereo unspecified) | 2 | 48* | -9 | -22 | -9 | 22
COc1cc(-c2nc3ccccn3c2/N=C/c2ccccc2)ccc1O | 0 | -7 | 27* | -6 | -19 | 12
CN1CCC(C2(O)c3ccccc3CCc3ccccc32)CC1 | 0 | 57* | -9 | -23 | -2 | 12
COC(=O)c1cc(NC(=O)Nc2cccc(Cl)c2)ccc1Cl | 18* | 32* | 4 | -17 | 24* | -5
COc1cccc(C(=O)NC(=S)Nc2ccc3c4c(cccc24)CC3)c1 | 0 | 3 | -3 | -9 | -7 | 18
COc1ccc(Cc2nnc(SCC(=O)Nc3ccccc3C#N)o2)cc1 | 1 | -11 | -1 | 12 | -10 | 5
CC(C)Oc1cccc(-c2cc(C(=O)N3CCN(S(C)(=O)=O)CC3)c3ccccc3n2)c1 | 5 | -3 | 4 | 0 | 7 | 15
O=C(OCC#CCSc1nnc(-c2ccncc2)o1)c1cccs1 | 17* | 1 | -8 | 5 | -6 | 18
Cc1nc(C(=O)O)cc([N+](=O)[O-])c1C | 0 | -2 | 0 | 3 | -5 | 11
Cc1ccc(NN2C(=O)C=C(c3ccc(Cl)cc3)C2=O)cc1 | 5 | 29 | 7 | -1 | 31* | 4
c1ccc(CNc2ncnc3scc(-c4cccs4)c23)nc1 | 13 | 30* | 1 | -14 | 13 | -3
COc1ccccc1CCNC(=O)C(=O)c1cn(CC(=O)N2CCCC2)c2ccccc12 | 2 | -6 | -5 | 12 | -11 | 21
CCOC(=O)c1csc(N)n1 | 3 | -11 | -5 | 9 | -9 | 18
CCN1CCN(c2ccc(NC(=O)COc3ccccc3Cl)cc2)CC1 | 0 | 32* | -5 | -15 | 3 | -5
